Consider 36 molecules from PubChem BioAssay (Tox21).

Results filed as inconclusive are left out. Unmarked numbers belong to inactive results. The source made the active and inactive calls. Unless noted, the call rests on the fitted dose curve.
On the % scale 0 is the no-effect control and ±100 the full control effect.

One experiment in a line: qHTS assay to identify small molecule agonists of the hypoxia (HIF-1) signaling pathway (AID 1224846; active means well fitted activation curve with a large enough effect in the signal ratio in the repeat runs, not every such curve was filed as active; the % refers to the signal ratio). The conditions noted are these: HRE-bla ME-180 cells, beta-lactamase ratio, 17 h; series mostly up to 76.8 µM; activation: at the top concentration. An outline of the steps: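 Steps: seed ME-180 HRE-bla cells (2,000/well, 0.5% dialyzed FBS); incubate 5 hrs at 37C; pin-transfer compounds or DMSO; incubate 17 hrs; add LiveBLAzer B/G substrate CCF4-AM; measure reporter activation by FRET.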
A general note: In qHTS, concentration-response curves come from the screen itself.
As for `CCN(CC)CCCN(c1ccccc1)C1Cc2ccccc2C1`, the “activation” value was 1.21% [at 35.5 µM].
`O=C=NCc1cccc(CN=C=O)c1`: the activation is -0.762% [at 15.8 µM].
For the molecule `COc1ccc(C#N)cc1`, the “activation” value was -0.164%.
Same read-out and setting: under `CCCCCCCCC(C)=O` stands -0.574%; under `CCc1ccc(O)c(C(C)(C)C)c1`, -0.166%; under `CCCCCCCC/C=C\CCCCCCCC(=O)OCCOC(=O)CCCCCCC/C=C\CCCCCCCC`, -0.408%.
As for `CCCCCCCCCCCCCc1ccccc1`, the “activation” value is 0.423% [at 35.5 µM].
With `CCOC(=O)CN`, the “activation” value is -0.471%.
On the same count and under the same terms, the same measure for `Cc1c(C(=O)O)cccc1[N+](=O)[O-]`: -1.88%; for `CCc1ccc(C)nc1`: -0.475%.
As for `COc1cccc(O)c1`, the “activation” value is -1.08%.
Regarding `CC(=O)O[C@@H]1C[C@@H]2CC[C@@]1(C)C2(C)C`, the “activation” value was -0.341%.
The same measure, in the same setting: the same measure for `OCCN1CN(CCO)CN(CCO)C1`: 0.375%; for `CCCCCCCC(C)=O`: -0.196%; for `CCCCCCCC(OC)OC`: 0.511% [at 35.5 µM].
The same measure, in the same setting: the same measure for `C=CC(C)C#N` (centres undefined): 0.213%.
On the same count and under the same terms, the same measure for `CCC(=O)OCCc1ccccc1`: -0.675%; for `O=S(O)O`: -0.609% [at 15.8 µM].

The next experiment is described as follows: qHTS assay to identify small molecule agonists of H2AX - cell viability counter screen (AID 1224847). Further: nearly all actives have a fitted effect of over 30% in size. Further: potency means the concentration at half of the fitted maximal effect.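 On activity change, negative = cytotoxicity: wild-type CHO-K1 cells; top concentration of the series differs between compounds.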 As to conditions: CHO-K1 viability, CellTiter-Glo luminescence, 3 h; series mostly up to 154 µM; activity change, negative = cytotoxicity: at the top concentration. An outline of the steps:
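After overnight plating of 1000 CHO-K1 cells per well, a 15-concentration compound series was applied for 3 hr at 37C. Luminescence from CellTiter-Glo, read following 30 min at room temperature, reflected cell viability.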
As for `CC(C)=CC1CC(C)CCO1` (centres undefined), the “activity change, negative = cytotoxicity” value is 2.22%.
Same read-out and setting: the same measure for `O=C1OC(=O)c2ccc3c4c(ccc1c24)C(=O)OC3=O`: -1.62%.
On the same count and under the same terms, the same measure for `CC1CCCCC1`: 2.3%.
The same measure, in the same setting: under `Cc1cc(C)c(C=O)c(C)c1` stands 1.34%; under `Clc1nc2ccccc2s1`, 0.651%.
For the molecule `Cc1cn[nH]c1`, the “activity change, negative = cytotoxicity” value was 2.68% [at 70.9 µM].
Consider `CCCC(C)CCC(C)=O` (centres undefined), for which the “activity change, negative = cytotoxicity” value was -0.736%.
The same measure, in the same setting: under `Cc1cccc(Br)c1` stands 1.7%; under `O=CC1CC1`, 0.386%; under `OCCCc1cccnc1`, 2.24%.
Same read-out and setting: the same measure for `OCCC(O)CO` (centres undefined): -0.289%; for `COC(=O)CC#N`: 0.349%.
For `O=C(O)CCCCCCC(=O)O`, the “activity change, negative = cytotoxicity” value is 0.923%.
Same read-out and setting: the same measure for `COc1ccccc1C=O`: 1.01%; for `Clc1cccnc1`: -0.491%.
Still for that read-out and setting: the same measure for `CCOB(OCC)OCC`: -2.06%.
Consider `CC(=O)C=O`, for which the “activity change, negative = cytotoxicity” value was 0.585%.
Same read-out and setting: under `CCC(=O)CC(C)CC` (centres undefined) stands -3.23% [at 0.582 µM]; under `CCN(CC)CCCN(c1ccccc1)C1Cc2ccccc2C1`, -1.29% [at 70.9 µM].
In the case of `O=C=NCc1cccc(CN=C=O)c1`, the activity change, negative = cytotoxicity is 1.36% [at 31.6 µM].
Take `COc1ccc(C#N)cc1`: the “activity change, negative = cytotoxicity” value is -0.395%.
Still for that read-out and setting: under `CCCCCCCCC(C)=O` stands 0.449%.
As to `CCc1ccc(O)c(C(C)(C)C)c1`, the Potency was 101 µM (active).
Take `CCCCCCCC/C=C\CCCCCCCC(=O)OCCOC(=O)CCCCCCC/C=C\CCCCCCCC`: the “activity change, negative = cytotoxicity” value was -2.51%.
`CCCCCCCCCCCCCc1ccccc1`: the “activity change, negative = cytotoxicity” value was -1.18% [at 70.9 µM].
On the same count and under the same terms, under `CCOC(=O)CN` stands -0.813%; under `Cc1c(C(=O)O)cccc1[N+](=O)[O-]`, -0.939%.
Same read-out and setting: the same measure for `CCc1ccc(C)nc1`: 0.0201%; for `COc1cccc(O)c1`: 0.368%; for `CC(=O)O[C@@H]1C[C@@H]2CC[C@@]1(C)C2(C)C`: 0.0895%.
As to `OCCN1CN(CCO)CN(CCO)C1`, the “activity change, negative = cytotoxicity” value was 0.0354%.
Still for that read-out and setting: under `CCCCCCCC(C)=O` stands 0.323%; under `CCCCCCCC(OC)OC`, -0.367% [at 70.9 µM].
As for `C=CC(C)C#N` (centres undefined), the “activity change, negative = cytotoxicity” value was -1.61%.
Still for that read-out and setting: the same measure for `CCC(=O)OCCc1ccccc1`: -0.293%; for `O=S(O)O`: 3.26% [at 31.6 µM].
